POLB inh – DNA polymerase beta (human) inhibition | Potency, µM (top dose mostly 114 µM), actives largely listed as inhibitors | 340,000 compounds, 1.3% hits | Pol beta primer extension/strand displacement, fluorescence kinetic | AID 485314
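Homogeneous kinetic assay of primer extension and strand displacement by 10 nM Pol beta, preincubated 15 min at room temperature with compound before 50 nM substrate (final) was added. Read at 0 and 10 min; four-parameter Hill fit.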
POLK inh – inhibitors of human DNA polymerase kappa. Q9UBT6. purified Pol kappa, fluorescent DNA synthesis assay, 10 min. Potency, µM (titrated, usually from 107 µM), most hits filed as inhibitors. 400,000 compounds, 0.53% hits
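10 nM Pol kappa was preincubated with compounds for 15 min at room temperature. Reaction started with 50 nM (final) substrate. Fluorescence read kinetically at 0 and 10 min.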
Pol eta inh – inhibitors of human DNA polymerase eta; Q9Y253; Potency, µM (highest dose often 114 µM), usual class: inhibitors; 390,000 compounds, 1.2% hits; recombinant Pol eta, fluorescent DNA replication assay; AID 588591
Target sequence (Q9Y253 whole entry, looked up): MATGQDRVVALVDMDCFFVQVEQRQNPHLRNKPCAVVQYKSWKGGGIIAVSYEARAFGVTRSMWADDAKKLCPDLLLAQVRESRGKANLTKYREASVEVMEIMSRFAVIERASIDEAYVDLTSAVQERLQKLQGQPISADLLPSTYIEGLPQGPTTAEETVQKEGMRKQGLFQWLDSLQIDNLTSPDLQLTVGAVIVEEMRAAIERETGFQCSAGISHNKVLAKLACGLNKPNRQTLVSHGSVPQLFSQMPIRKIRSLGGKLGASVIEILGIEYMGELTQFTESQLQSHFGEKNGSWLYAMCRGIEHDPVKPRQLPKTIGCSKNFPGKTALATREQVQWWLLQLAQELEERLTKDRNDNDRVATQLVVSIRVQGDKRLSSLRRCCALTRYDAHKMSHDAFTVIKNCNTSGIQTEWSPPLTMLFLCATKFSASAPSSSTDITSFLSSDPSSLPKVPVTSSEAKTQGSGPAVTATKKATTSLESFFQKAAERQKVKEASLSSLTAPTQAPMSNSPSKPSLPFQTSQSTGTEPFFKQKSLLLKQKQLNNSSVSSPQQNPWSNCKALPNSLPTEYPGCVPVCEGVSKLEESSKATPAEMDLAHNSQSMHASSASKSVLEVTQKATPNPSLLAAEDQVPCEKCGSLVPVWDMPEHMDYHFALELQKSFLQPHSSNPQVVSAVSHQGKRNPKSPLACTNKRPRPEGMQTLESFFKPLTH
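Pol eta (10 nM) was preincubated with compounds for 15 min at room temperature, after which fluorescent replication substrate (50 nM final) was added to start the reaction. Fluorescence was read kinetically at 0 and 10 min.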
PI5P4K alpha inh – blocks human PI5P4K alpha kinase activity. P48426. PI5P4Kalpha enzyme, ADP-Glo luminescence, 60 min; active compounds read low. max response, %. 330,000 compounds, 1.2% hits. AID 652105; active = max response of -50% or lower; inconclusive = between -30% and -50%; inactive = -30% or higher; also: value at the top dose of about 77 µM
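ADP-Glo luminescence end-point read after a 60 min room-temperature kinase reaction of PI5P4Kalpha plus substrate, initiated with ATP at 5 microM final. Buffer: 0.038 M HEPES pH 7.4, EGTA, 0.1% CHAPS, 5% DMSO.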
Pol iota inh – blocks human DNA polymerase iota activity; Pol iota fluorescent replication assay, 10 min; Potency, µM (series often up to 115 µM), hits mostly inhibitors; 390,000 compounds, 1% hits; AID 588590
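Fluorescent replication assay read twice, at 0 min and 10 min after adding 50 nM (final) substrate. Enzyme (10 nM) and compounds were first incubated 15 min at room temperature; enzyme-free buffer wells were negative controls.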
FEN1 inh – human FEN1 inhibition; P39748; Recombinant FEN1 flap cleavage, fluorescence, 15 min; Potency, µM (top dose mostly 114 µM), actives largely listed as inhibitors; 390,000 compounds, 0.35% hits; also: nearly all actives have a fitted effect of over 65% in size
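Recombinant FEN1 (10 nM) was preincubated with pin-transferred compounds for 15 min at room temperature, then flap DNA substrate (50 nM final) was added. Plates were read at 0 and 15 min, and normalized concentration–response data were fitted to a four-parameter Hill equation.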
Of the large screens only hits and unclear results are named; the others gave an inactive call. This is a sample that favours compounds with a hit; in the whole collection about 2.8% have one here. Unless noted, calls follow the shape of the dose curve; as a rule, active = well fitted curve in the direction sought with a large enough effect; inconclusive = small, poorly fitted or top-dose-only effect, or another doubt; inactive = no such curve, though single readings can be large; an effect the other way counts as inactive or inconclusive.

C=CCN1[C@@H](C(C)C)COCCS1(=O)=O	none (no result: POLB inh, Pol eta inh, PI5P4K alpha inh)
O=C(Nc1nnc(C2CC2)s1)C1Cc2ccccc2CN1S(=O)(=O)c1cccs1 (stereo unspecified)	POLB inh 11µM, POLK inh inconclusive, Pol eta inh 7.1µM, PI5P4K alpha inh -60
CCOC(=O)Cc1csc(NC(=O)c2sc3nc4c(C)cc(C)cc4cc3c2N)n1	POLB inh 32µM, Pol eta inh inconclusive, Pol iota inh 50µM (no result: PI5P4K alpha inh)
O=C(CSCn1nnc2c(=O)[nH]c(Cc3ccc(F)cc3)nc21)Nc1ccccc1	none (no result: PI5P4K alpha inh)
O=C(COC(=O)C1CC1)NCc1ccccc1	none (no result: POLB inh)
Nn1c(SCC(=O)NC2CCCc3ccccc32)nnc1-c1ccc(Cl)cc1Cl (stereo unspecified)	none (no result: POLK inh, Pol eta inh, PI5P4K alpha inh, Pol iota inh, FEN1 inh)
CCOc1ccc(/C=C/C(=O)c2cc(Br)ccc(=O)c2O)cc1	POLB inh inconclusive, POLK inh inconclusive, Pol eta inh inconclusive, PI5P4K alpha inh inconclusive, Pol iota inh inconclusive, FEN1 inh 45µM
COc1ccc(NC(=O)CCc2nnc3ccc(NCc4ccc5c(c4)OCO5)nn23)cc1	POLB inh inconclusive, Pol iota inh 45µM
COc1cc(N(C(C)=O)c2ccc(O)cc2)c2ncccc2c1	none (no result: POLB inh, POLK inh, Pol iota inh, FEN1 inh)
CCN(C(=O)CSc1nc2cc(C(=O)O)ccc2c(=O)n1Cc1ccccc1)c1ccccc1	PI5P4K alpha inh -53.0
COc1cc(/C=C2/SC(=NCc3ccccc3)N(Cc3ccccc3)C2=O)ccc1O	Pol iota inh inconclusive
Cc1ccnc(NS(=O)(=O)c2ccc(NC(=O)c3cc(-c4ccc(Br)cc4)nc4ccccc34)cc2)n1	POLB inh 79µM, Pol eta inh 35µM, PI5P4K alpha inh inconclusive, Pol iota inh 45µM
COc1ccc(OC)c(NC(=O)C(=O)/C=C(\O)c2cc(OC)ccc2OC)c1	FEN1 inh 40µM
COc1ccc(C2=CC(=O)C[C@H](c3ccc(F)cc3)C2)c(OC)c1	none (no result: POLB inh)
Cc1ccc(SCc2nc(-c3ccc(C(=O)NCc4ccc(Cl)cc4)cc3)oc2C)cc1	Pol iota inh inconclusive (no result: PI5P4K alpha inh)
CCN1C(=O)CC(C(=O)NC)SC1=Nc1cc(Cl)c(O)c(Cl)c1 (stereo unspecified)	Pol iota inh 89.1µM
O=C1ON=C(c2ccccc2)/C1=C\c1ccco1	POLB inh 32µM
O=C(CCl)N1c2ccccc2Sc2ccc3ccccc3c21	Pol eta inh 14µM (no result: POLB inh, POLK inh, Pol iota inh, FEN1 inh)
CN1CCO/C1=C(\C(Cl)=C(Cl)Cl)[N+](=O)[O-]	none
Cc1cc(O)c2c(c1O)C(=O)[C@]13C(=C2O)C(=O)[C@@H]2[C@@H](O)[C@H]1[C@@H]1[C@H](O)[C@H]3C(=O)C3=C(O)c4c(O)cc(C)c(O)c4C(=O)[C@]312	POLK inh 3.5µM, Pol eta inh 5.6µM, PI5P4K alpha inh -91, Pol iota inh 3.2µM, FEN1 inh inconclusive (no result: POLB inh)
COc1cc(/C=C2\C(=N)N3N=C(S(C)(=O)=O)SC3=NC2=O)ccc1OC(=O)c1ccco1	Pol eta inh 22µM, PI5P4K alpha inh inconclusive, Pol iota inh 20µM, FEN1 inh inconclusive
Cc1ccc2nccnc2c1	none (no result: POLB inh, Pol eta inh, PI5P4K alpha inh)
CSc1nsc2nc(=O)c(/C=C3\C(C)=Nc4ccc(C)cc43)c(N)n12	Pol eta inh inconclusive, PI5P4K alpha inh -68
CC1=NN(c2ccc(C)cc2)C(=O)/C1=C\C=C\c1ccccc1	Pol eta inh inconclusive
C/C(=N/NC(=O)c1ccco1)c1cccc(NC(=O)c2ccc(C)o2)c1	none
NS(=O)(=O)c1cccc(NC(=O)CSc2nc3nc(-c4cccs4)cc(C(F)(F)F)c3c(=O)[nH]2)c1	Pol eta inh 40µM, PI5P4K alpha inh -55, FEN1 inh inconclusive
COC(=O)c1ccc(NC(=O)CCc2nnc3ccc(NCc4ccco4)nn23)cc1	POLB inh inconclusive, POLK inh inconclusive, Pol eta inh inconclusive, PI5P4K alpha inh inconclusive, Pol iota inh 35µM
Cc1ccc(-n2nc(C)c3c2OC(N)=C(C#N)C3c2ccco2)cc1 (stereo unspecified)	none
Cc1ccc(NC(=O)N2CCc3c([nH]c4ccccc34)C2c2ccccc2F)c(Cl)c1 (stereo unspecified)	none (no result: PI5P4K alpha inh)
CCc1ccc(O)c(N=Cc2ccccc2O)c1	none (no result: PI5P4K alpha inh)
O=C(CSc1nnc(SCc2cccc3ccccc23)s1)N=Nc1c(O)[nH]c2ccccc12	POLB inh 13µM (no result: POLK inh, Pol eta inh, PI5P4K alpha inh, Pol iota inh, FEN1 inh)
COc1ccc2[nH]c(=O)c(-c3nnn(-c4ccccc4)n3)cc2c1	none
CCOc1ccc(C2C3=C(CCCC3=O)Nc3ccc4ncccc4c32)cc1 (stereo unspecified)	none
CS(=O)(=O)N1CCC(C(=O)NCc2ccco2)CC1	Pol eta inh inconclusive, Pol iota inh 50µM (no result: PI5P4K alpha inh)
COc1cc(NC(=O)CSc2ccc(-c3sc(C)nc3C)nn2)cc(OC)c1	POLB inh inconclusive (no result: PI5P4K alpha inh)
C=CCN(c1ccccc1)S(=O)(=O)c1cccc(C(=O)Nc2ccncc2)c1	none (no result: POLB inh)
O=C(O)c1ccc2c(c1)C(=O)N(CCc1ccccc1)C2=O	PI5P4K alpha inh -65
CN(C)Cc1ccccc1-c1nc(NC2CCNCC2)c2ccccc2n1	POLK inh 14µM (no result: POLB inh, Pol eta inh, PI5P4K alpha inh, Pol iota inh, FEN1 inh)
CC(=O)c1ccc(NC(=O)CSc2nc3[nH]c(=O)cc(O)c3s2)cc1	PI5P4K alpha inh inconclusive (no result: POLB inh)
O=C(CN1CCN(C(=O)CN2C(=O)NC3(CCCC3)C2=O)CC1)Nc1cccc(F)c1	none (no result: POLB inh)
O=C(Cn1ncc2c3ccccc3n(Cc3cccc(Cl)c3)c2c1=O)NCc1cccs1	POLB inh 25µM, Pol iota inh inconclusive (no result: PI5P4K alpha inh)
O=C(O)CC/C(=N/NC(=O)c1cn(-c2ccccc2)nc1-c1ccccc1)C(=O)O	Pol iota inh 25µM
Cc1ccc(CN(C)C(=O)CCc2nc3sc4c(c3c(=O)[nH]2)CCCC4)o1	POLB inh 25.1µM, Pol eta inh 22.4µM, PI5P4K alpha inh inconclusive, Pol iota inh 17.8µM
COc1ccc(/C=C2/C(=O)N(c3cccc(F)c3)N=C2C)c(OC)c1	Pol iota inh 1.12µM
O=C(Nc1cccc(C(F)(F)F)c1)Nc1nnc(N2CCCCCC2)s1	none (no result: PI5P4K alpha inh)
CCN(CC)CCCN1C=C2C(=O)C(C)(OC(=O)CCC(=O)OC)C(=O)C(Br)=C2C=C1c1ccc(OC)cc1 (stereo unspecified)	POLK inh inconclusive, Pol eta inh 40µM, Pol iota inh inconclusive, FEN1 inh inconclusive (no result: POLB inh)
O=C1Nc2ccc([N+](=O)[O-])cc2OC1CCN1CCN(Cc2ccc3c(c2)OCO3)CC1 (stereo unspecified)	none
COc1cccc(OCc2nnc(SCC(=O)NCc3ccco3)n2C)c1	none
Cc1ccc(N=Nc2ccc3ccccc3c2O)cc1	none
O=S(=O)(NC(=NCCc1ccc(Cl)cc1)c1ccccc1Cl)c1cccs1	none
COC(=O)CN1C(=O)CSc2ccc(S(=O)(=O)Nc3cccc(Br)c3)cc21	none (no result: PI5P4K alpha inh)
O=C(N/N=C/c1cc(Br)c(Br)o1)C(O)c1ccccc1 (stereo unspecified)	POLB inh 22µM, Pol eta inh 50µM, Pol iota inh inconclusive
Cc1ccc2c(c1)c(=O)c1ccccc1n2CCCC(=O)Nc1cc(Cl)ccc1C	POLB inh inconclusive, Pol eta inh 79µM (no result: PI5P4K alpha inh)
COc1ccc(CCNC(=O)CCc2c(C)c3cc4c(C)c(C)oc4cc3oc2=O)cc1	Pol iota inh inconclusive (no result: PI5P4K alpha inh)
CCCn1c(NCc2ccco2)nc2c1c(=O)n(C)c(=O)n2C	POLB inh 22.4µM, POLK inh inconclusive, Pol eta inh inconclusive, PI5P4K alpha inh inconclusive, Pol iota inh inconclusive
Cn1c(=O)[nH]c(=O)c2c1nc(SCC(O)CCl)n2Cc1ccccc1 (stereo unspecified)	none
CCCCCCCCCCCCCCC(O)C[N+](C)(CCO)CCO (stereo unspecified)	PI5P4K alpha inh -72 (no result: POLB inh)
